Calls of active or inactive are those of the source.

A short description of assay [1]: small molecules captured by biotinylated probe aFSTL3 – biochemical, small-molecule microarray, fluorescence 635/667, stem cell growth factor project, primary screen (AID 1064).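 Note: measures binding of the biotinylated anti-FSTL3 antibody to printed compounds.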 Conditions: higher = more signal.
Assay [2] in a line: binders from COS7 lysate, DM2A8 probe, primary screen, torsin A project, cell lysate, small-molecule microarray, fluorescence 635/667 (AID 1065). Conditions: higher = more signal, COS7 lysate expressing mutant human TOR1A.
The nature of assay [3]: small molecules captured by biotinylated probe aFGF2 – biochemical, small-molecule microarray, fluorescence 635/667, stem cell growth factor project, primary screen (AID 1067).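 Note: measures binding of biotinylated aFGF2 protein to printed compounds on slides; z-score merges feature fluorescence and signal-to-noise across triplicate slides.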 Conditions: higher = more signal.
Assay [4] is described as follows: small molecules captured by biotinylated probe aFGF10 – biochemical, small-molecule microarray, fluorescence 635/667, stem cell growth factor project, primary screen (AID 1071).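 Note: score merges 667 nm spot intensity and signal to noise from triplicate slides.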 As to conditions: higher = more signal.
The target of assay [5] is Neurogenic locus notch homolog protein 2 (Homo sapiens) (UniProt Q04721). The assay can be described thus: small molecules binding Notch2 protein – biochemical, small-molecule microarray, 635 nm fluorescence, stem cell growth factors, primary screen (AID 1073). Conditions: higher = more signal.
For assay [6], the target named is Pro-neuregulin-1, membrane-bound isoform (Homo sapiens) (UniProt Q02297). The assay can be described thus: small molecules binding neuregulin-1 protein – biochemical, small-molecule microarray, fluorescence 635/667, psychiatric disease protein project, primary screen (AID 1075).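 Note: score combines 667 nm spot fluorescence with signal to noise.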 Conditions: NRG1 binding, 635 nm fluorescence, higher = more signal.
Assay [7] has as its system Neuregulin-1 EGF-like domain. Put plainly: small molecules binding NRG1 EGF domain – biochemical, small-molecule microarray, 635 nm fluorescence, primary screen (AID 1081).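 Note: binding of the protein to compounds printed on small-molecule microarray slides.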 As to conditions: higher = more signal.
Assay [8] is described as follows: FRG1 expression reporter modulators in myotubes – cell-based, C2C12 myotubes, firefly/Renilla luciferase, luminescence, FRG1 inhibition for FSHD, primary screen (AID 1084). Conditions: FRG1 promoter luciferase, higher = more signal, called active from +8 up or from −8 down.
The nature of assay [9]: small molecules captured by biotinylated probe aFST – biochemical, small-molecule microarray, fluorescence 635/667, stem cell growth factor project, primary screen (AID 1086).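 Note: score merges 667 nm fluorescence with signal-to-noise of each printed compound spot.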 Conditions: higher = more signal.
Assay [10] is described as follows: binders of probe aHhip on microarray, primary screen, stem cell growth factor project, biochemical, small-molecule microarray, fluorescence 635/667 (AID 1087).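 Note: score merges spot fluorescence at 667nm with spot signal to noise ratio.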 Conditions: higher = more signal.
The subject of assay [11] is PRMT1 (protein arginine N-methyltransferase 1). The assay can be described thus: small molecules binding arginine methyltransferase PRMT1 – biochemical, small-molecule microarray, 635 nm fluorescence, primary screen (AID 1088).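 Note: binding of Prmt1 protein to compounds spotted on small-molecule microarray slides.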 As to conditions: higher = more signal.
Assay [12] in a line: growth effects on S. cerevisiae YJM789 – YJM789 clinical isolate, OD600, 24 h, basal, primary screen (AID 1089).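 Note: growth of clinical yeast isolate S. cerevisiae YJM 789 seeded 1000 cells per well; test concentration not given here.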 Conditions: higher = more signal, called active from +8 up or from −8 down.
Assay [13] can be described thus: S. pombe growth modifiers, basal conditions – strain 972, OD600, 24 h, no modulator, primary screen (AID 1090).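 Note: basal condition with compound alone and no growth modifier present; test concentration not given here.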 Conditions: S. pombe 972 growth, higher = more signal, called active from +8 up or from −8 down.
A short description of assay [14]: budding yeast growth modifiers under rapamycin – strain BY4716, OD600, 96 h, primary screen (AID 1091). Note: test concentration not given here. As to conditions: S. cerevisiae BY4716 + rapamycin, higher = more signal, called active from +8 up or from −8 down.
Assay [15] concerns the target Torsin-1A-interacting protein 2 (Homo sapiens) (UniProt Q8NFQ8). The assay can be described thus: small molecules binding lysate-expressed LULL1 – cell lysate, human LULL1 lysate, 635/667 nm fluorescence, primary screen (AID 1092).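 Note: probe is lysate of COS7 cells overexpressing human LULL1; score merges per-feature 667 nm fluorescence with signal-to-noise.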 Conditions: small-molecule microarray, hLULL1 lysate binding, 635 nm fluorescence; higher = more signal.
A short description of assay [16]: optical density change of DRC41 E. coli – strain DRC41, OD650, 24 h, E. coli filamentation project, primary screen (AID 1093).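 Note: MC1000 strain lacking acrAB efflux and sulA so SOS filamentation is blocked; test concentration not given here.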 Conditions: E. coli DRC41 growth, higher = more signal, called active from +8 up or from −8 down.
The nature of assay [17]: probe aLefty2 binding to arrayed compounds – biochemical, biotinylated probe, 635/667 nm fluorescence, primary screen (AID 1094).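 Note: score merges spot fluorescence near 667 nm with spot signal-to-noise ratio.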 As to conditions: small-molecule microarray, higher = more signal.
For assay [18], the system named is Noggin (protein binding on small-molecule microarray). Put plainly: small molecules binding Noggin protein – biochemical, 635/667 nm fluorescence, primary screen (AID 1095).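 Note: score merges 667 nm feature fluorescence with signal to noise over triplicate slides.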 Conditions: 635 nm fluorescence, higher = more signal.
Assay [19] deals with Neurogenic locus notch homolog protein 3 (Homo sapiens) (UniProt Q9UM47). The assay can be described thus: small molecules binding NOTCH3 protein – biochemical, 635/667 nm fluorescence, primary screen (AID 1096). As to conditions: small-molecule microarray, 635 nm fluorescence, higher = more signal.
The nature of assay [20]: probe aEGFR binding to arrayed compounds – biochemical, biotinylated probe, 635/667 nm fluorescence, primary screen (AID 1097).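 Note: probe is a biotinylated anti-EGFR antibody binding compounds printed on slides; score combines fluorescence near 667 nm and signal to noise of each spot.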 As to conditions: small-molecule microarray, higher = more signal.

Pro-neuregulin-1, membrane-bound isoform (Homo sapiens), sequence (Q02297 whole entry, looked up, the tested form may be a part, canonical isoform): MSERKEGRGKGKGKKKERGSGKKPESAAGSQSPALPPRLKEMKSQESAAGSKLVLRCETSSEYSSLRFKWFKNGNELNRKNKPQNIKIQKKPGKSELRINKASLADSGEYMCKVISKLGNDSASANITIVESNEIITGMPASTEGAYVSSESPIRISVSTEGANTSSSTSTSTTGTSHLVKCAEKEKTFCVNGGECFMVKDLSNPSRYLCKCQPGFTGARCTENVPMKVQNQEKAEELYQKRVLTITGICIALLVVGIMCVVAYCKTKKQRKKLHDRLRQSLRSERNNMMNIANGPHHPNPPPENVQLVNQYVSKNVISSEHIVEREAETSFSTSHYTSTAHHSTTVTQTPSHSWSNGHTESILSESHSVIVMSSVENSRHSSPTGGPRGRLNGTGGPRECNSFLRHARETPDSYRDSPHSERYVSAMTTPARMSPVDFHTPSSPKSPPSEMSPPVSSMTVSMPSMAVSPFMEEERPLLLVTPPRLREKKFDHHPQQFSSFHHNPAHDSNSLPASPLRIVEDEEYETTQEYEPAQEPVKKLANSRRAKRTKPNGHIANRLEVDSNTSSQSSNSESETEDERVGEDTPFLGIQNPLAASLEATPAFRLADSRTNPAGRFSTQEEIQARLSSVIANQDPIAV
Torsin-1A-interacting protein 2 (Homo sapiens), sequence (Q8NFQ8 whole entry, looked up): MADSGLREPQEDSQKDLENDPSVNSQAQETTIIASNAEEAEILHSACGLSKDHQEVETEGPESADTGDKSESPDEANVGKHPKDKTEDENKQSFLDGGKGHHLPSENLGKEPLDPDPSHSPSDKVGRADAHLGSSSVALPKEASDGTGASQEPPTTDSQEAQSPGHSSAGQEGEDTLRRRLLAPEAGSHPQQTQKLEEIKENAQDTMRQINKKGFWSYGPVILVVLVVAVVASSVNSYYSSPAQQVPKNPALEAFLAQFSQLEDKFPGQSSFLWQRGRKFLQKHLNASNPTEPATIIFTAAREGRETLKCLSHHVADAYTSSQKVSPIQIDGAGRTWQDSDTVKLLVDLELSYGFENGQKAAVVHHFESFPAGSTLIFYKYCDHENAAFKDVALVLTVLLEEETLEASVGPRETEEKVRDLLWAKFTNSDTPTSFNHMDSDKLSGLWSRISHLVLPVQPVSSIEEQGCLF
Neurogenic locus notch homolog protein 2 (Homo sapiens), sequence (Q04721 whole entry, looked up, canonical isoform): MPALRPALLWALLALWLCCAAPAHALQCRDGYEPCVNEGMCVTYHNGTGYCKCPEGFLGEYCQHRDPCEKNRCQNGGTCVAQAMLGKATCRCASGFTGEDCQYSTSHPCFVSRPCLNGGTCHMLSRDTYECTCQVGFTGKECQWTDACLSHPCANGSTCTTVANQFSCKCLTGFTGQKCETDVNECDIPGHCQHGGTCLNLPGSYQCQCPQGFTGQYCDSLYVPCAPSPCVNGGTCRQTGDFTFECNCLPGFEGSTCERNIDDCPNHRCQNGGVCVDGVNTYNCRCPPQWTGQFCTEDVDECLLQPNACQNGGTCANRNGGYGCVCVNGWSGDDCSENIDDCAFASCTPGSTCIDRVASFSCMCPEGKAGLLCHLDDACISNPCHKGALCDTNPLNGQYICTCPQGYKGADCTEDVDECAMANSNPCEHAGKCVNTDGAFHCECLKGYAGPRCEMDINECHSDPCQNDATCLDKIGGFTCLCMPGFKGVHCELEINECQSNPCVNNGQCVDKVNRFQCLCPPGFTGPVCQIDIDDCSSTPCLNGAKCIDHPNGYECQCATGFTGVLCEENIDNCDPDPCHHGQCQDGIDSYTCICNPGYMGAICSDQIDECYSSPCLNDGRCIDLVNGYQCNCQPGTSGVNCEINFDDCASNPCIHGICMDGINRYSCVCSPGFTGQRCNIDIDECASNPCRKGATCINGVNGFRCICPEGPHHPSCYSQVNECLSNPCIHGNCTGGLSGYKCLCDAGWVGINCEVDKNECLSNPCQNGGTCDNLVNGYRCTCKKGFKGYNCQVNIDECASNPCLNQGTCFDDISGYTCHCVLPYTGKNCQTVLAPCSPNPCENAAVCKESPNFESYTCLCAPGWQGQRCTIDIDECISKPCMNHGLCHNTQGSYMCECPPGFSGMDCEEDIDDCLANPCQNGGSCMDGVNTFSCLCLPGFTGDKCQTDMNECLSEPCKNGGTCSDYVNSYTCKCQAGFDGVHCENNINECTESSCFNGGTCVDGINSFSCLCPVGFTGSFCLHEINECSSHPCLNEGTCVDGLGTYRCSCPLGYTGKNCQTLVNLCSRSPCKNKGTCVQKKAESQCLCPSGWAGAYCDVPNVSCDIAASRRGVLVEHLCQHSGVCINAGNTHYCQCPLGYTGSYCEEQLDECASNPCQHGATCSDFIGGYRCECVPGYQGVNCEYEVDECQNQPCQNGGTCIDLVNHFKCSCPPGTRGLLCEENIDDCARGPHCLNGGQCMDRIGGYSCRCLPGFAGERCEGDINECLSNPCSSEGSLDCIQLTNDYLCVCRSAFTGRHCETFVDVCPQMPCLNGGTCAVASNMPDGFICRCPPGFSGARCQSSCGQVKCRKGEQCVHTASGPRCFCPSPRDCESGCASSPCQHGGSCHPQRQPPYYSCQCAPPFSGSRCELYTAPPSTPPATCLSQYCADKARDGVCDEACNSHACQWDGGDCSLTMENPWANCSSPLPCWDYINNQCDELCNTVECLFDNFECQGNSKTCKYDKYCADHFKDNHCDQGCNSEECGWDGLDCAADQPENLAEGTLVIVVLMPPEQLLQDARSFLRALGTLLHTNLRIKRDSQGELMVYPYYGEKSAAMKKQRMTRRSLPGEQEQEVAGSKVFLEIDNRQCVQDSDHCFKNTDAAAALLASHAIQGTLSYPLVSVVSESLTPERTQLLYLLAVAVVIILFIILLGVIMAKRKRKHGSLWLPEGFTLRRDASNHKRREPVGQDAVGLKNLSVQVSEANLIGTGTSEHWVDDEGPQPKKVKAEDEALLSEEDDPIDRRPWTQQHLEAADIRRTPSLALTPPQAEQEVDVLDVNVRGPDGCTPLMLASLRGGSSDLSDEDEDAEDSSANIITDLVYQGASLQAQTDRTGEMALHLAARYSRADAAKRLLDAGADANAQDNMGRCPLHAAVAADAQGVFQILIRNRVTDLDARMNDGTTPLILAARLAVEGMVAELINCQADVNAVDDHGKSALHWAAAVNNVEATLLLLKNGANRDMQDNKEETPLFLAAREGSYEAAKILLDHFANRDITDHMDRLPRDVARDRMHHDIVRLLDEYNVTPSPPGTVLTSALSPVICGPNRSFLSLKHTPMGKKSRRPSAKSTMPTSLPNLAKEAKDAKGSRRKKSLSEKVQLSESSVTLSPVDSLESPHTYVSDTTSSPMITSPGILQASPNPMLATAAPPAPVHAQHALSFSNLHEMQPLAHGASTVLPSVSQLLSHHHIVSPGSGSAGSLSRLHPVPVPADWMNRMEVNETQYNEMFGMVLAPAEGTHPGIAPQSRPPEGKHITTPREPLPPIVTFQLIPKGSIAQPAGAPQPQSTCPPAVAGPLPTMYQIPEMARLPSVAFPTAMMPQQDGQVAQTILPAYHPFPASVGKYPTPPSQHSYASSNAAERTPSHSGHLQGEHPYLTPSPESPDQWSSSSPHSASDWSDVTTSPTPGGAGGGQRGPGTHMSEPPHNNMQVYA

Take `CCCCCN1CC=CC23O[C@@H]4/C=C\CCCOC(=O)C4[C@H]2C(=O)N(CCCCCCO)[C@@H]3C1=O` (stereo not given in full): the composite z-score in assay [1] was -0.19; in assay [2], 0.109; in assay [3] it was -0.103; in [4] it was -0.525; in assay [5] it was -0.774; in assay [6], 0.729. Further, the composite z-score is 1.28 in assay [7]; -0.645 in [9]; -0.37 in [10]; -0.0832 in [11]; 3.32 in [15]; -0.147 in assay [17]. Also, the composite z-score in [18] was -0.471; in assay [19] it was -0.0559; in [20], 0.0538. The z-score is -1.19 (inactive) in assay [8]; -3.85 (inactive) in [12]; -2.83 (inactive) in assay [13]; -2.64 (inactive) in [14]; 1.61 (inactive) in assay [16].
`COCCOC(=O)N1C(=O)[C@@]2(c3cc(C#CCC(C(=O)OC)C(=O)OC)ccc31)[C@H](c1ccccc1OCCO)N1[C@H](c3ccccc3)[C@H](c3ccccc3)OC(=O)[C@H]1[C@@H]2C(=O)N1CCc2cc(OC)c(OC)cc2C1`: the composite z-score in assay [1] is -0.257; in assay [2], 0.007; in [3] it was -0.126; in assay [4], 0.319; in [5], 1.46; in assay [6], 1.09. Further, the composite z-score in assay [7] was 1.27; in assay [9], 0.638; in assay [10], -0.0655; in assay [11], 1.56; in assay [15], 2.42; in [17], -0.0373. The composite z-score in [18] stood at 1.64; in assay [19], 0.729; in assay [20], 0.0637. In addition, the z-score in [8] is -0.285 (inactive); in assay [12], 0.502 (inactive); in [13], 0.979 (inactive); in assay [14], 3.89 (inactive); in assay [16] it was 1.92 (inactive).
Consider `[N-]=[N+]=NCc1ccccc1C[C@]1(C(=O)O)N=C(c2ccc(OCCCO)cc2)O[C@H]1c1ccccc1CN=[N+]=[N-]`, for which the composite z-score in [1] was -0.0279; in assay [2], 0.169; in assay [3], -0.0474; in assay [4], 0.396; in assay [5], 0.591; in assay [6], 1.53. Further, the composite z-score was 1.16 in [7]; 0.467 in [9]; -0.239 in assay [10]; 0.893 in [11]; 3.25 in [15]; 0.0987 in [17]. Also, the composite z-score in assay [18] is -0.118; in assay [19], 0.759; in assay [20], 0.0617. For the same molecule, the z-score in assay [8] is -1.66 (inactive); in [12] it was -1.17 (inactive); in [13], -3.09 (inactive); in [14], -1.92 (inactive); in assay [16], -0.292 (inactive).
For `COCCOC(=O)N1C(=O)[C@@]2(c3cc(C#CCC(C(=O)OC)C(=O)OC)ccc31)[C@H](C(=O)N1CCN(c3ncccn3)CC1)[C@H]1C(=O)O[C@H](c3ccccc3)[C@H](c3ccccc3)N1[C@@H]2c1ccc(OCCO)cc1`, the composite z-score in [1] was -0.462; in assay [2], 0.185; in assay [3] it was -0.0293; in assay [4], 0.0875; in assay [5] it was 0.213; in assay [6] it was 0.386. Further, the composite z-score in assay [7] is 1.06; in assay [9], 0.0723; in [10] it was -0.0088; in [11], 1.55; in assay [15] it was 2.26; in assay [17], -0.184. Moreover, the composite z-score in assay [18] was 0.668; in [19], 0.946; in assay [20], -0.141. Also, the z-score is -0.644 (inactive) in [8]; -0.485 (inactive) in assay [12]; 0.196 (inactive) in [13]; 5.21 (inactive) in assay [14]; 1.36 (inactive) in assay [16].
Turning to `O=C(CS)NCCCCCCNC(=O)[C@H]1C[C@H]2C(=O)N3CCC[C@H]3C(=O)N2[C@H]1c1cccc(OCCO)c1`, the composite z-score in assay [1] was 0.255; in [2], 0.7; in [3], -0.0802; in assay [4], 0.635; in assay [5] it was 0.698; in assay [6], 1.23. Besides, the composite z-score in [7] was 1.4; in [9], 0.189; in assay [10], 0.235; in assay [11], 1.5; in [15] it was 3.05; in assay [17] it was 0.105. Further, the composite z-score was found to be 0.858 in assay [18], 1.1 in assay [19] and 0.0219 in assay [20]. Besides, the z-score in assay [8] is 0.865 (inactive); in assay [12], -0.319 (inactive); in assay [13], -0.26 (inactive); in assay [14] it was 0.0927 (inactive); in [16], -0.983 (inactive).
Take `CC(C)Cc1ccc(CN2CC[C@@H](NS(=O)(=O)c3ccccc3)C2)cc1`: the composite z-score is -0.402 in [1]; 1.96 in assay [2]; -0.192 in [3]; -0.188 in assay [4]; -1.43 in [5]; -0.163 in assay [6]. For the same molecule, the composite z-score in assay [7] was -0.0314; in [9], -0.459; in assay [10], -0.132; in assay [11], 1.01; in assay [15], 0.846; in assay [17], -0.296. Also, the composite z-score was 0.864 in [18], 0.12 in assay [19] and -0.154 in [20]. For the same molecule, the z-score in assay [8] was -0.803 (inactive); in assay [12], -14.6 (active); in assay [13] it was -20.9 (active); in assay [14], -3.57 (inactive); in assay [16], -19.6 (active).
With `COCCOC(=O)N1C(=O)[C@@]2(c3cc(C#CCC(C(=O)OC)C(=O)OC)ccc31)[C@H](c1ccc(O)cc1)N1[C@H](c3ccccc3)[C@H](c3ccccc3)OC(=O)[C@H]1[C@@H]2C(N)=O`, the composite z-score in assay [1] was -0.239; in assay [2], 0.365; in assay [3], 0.0661; in assay [4], 1.11; in assay [5], 1.1; in assay [6] it was 0.328. Besides, the composite z-score in assay [7] was 1.32; in [9], 0.404; in assay [10] it was -0.124; in assay [11], 1.28; in assay [15], 3.06; in assay [17], 0.216. Also, the figures for the composite z-score in assay [18], in assay [19] and in assay [20] were 0.604, 0.828 and 0.0717, respectively. Further, the z-score in assay [8] was -0.4 (inactive); in assay [12], -0.151 (inactive); in [13], 0.431 (inactive); in assay [14] it was 0.291 (inactive); in assay [16], -0.138 (inactive).
With `CCN(CC)c1ccc(N2CC=CC34O[C@@H]5C=CCCOC(=O)C5[C@H]3C(=O)N(CCCCCO)[C@@H]4C2=O)cc1` (stereo not given in full), the composite z-score in [1] is 0.373; in assay [2], 2.13; in assay [3], -0.116; in assay [4], -0.851; in assay [5], -0.788; in assay [6], 1.78. In addition, the composite z-score is 1.01 in assay [7]; 0.37 in assay [9]; -0.226 in [10]; -0.203 in assay [11]; 0.965 in assay [15]; -0.126 in assay [17]. In addition, the results for the composite z-score in assay [18], in [19] and in [20] were -0.514, -0.272 and -0.168, respectively. The z-score in assay [8] was -0.736 (inactive); in assay [12], -0.847 (inactive); in [13] it was -1.3 (inactive); in assay [14] it was -0.818 (inactive); in [16], 2.85 (inactive).
Take `COCCOC(=O)N1C(=O)[C@@]2(c3cc(C#CCNC(N)=O)ccc31)[C@H](c1ccc(O)cc1)N1[C@H](c3ccccc3)[C@H](c3ccccc3)OC(=O)[C@H]1[C@@H]2C(=O)Nc1nc2ccccc2s1`: the composite z-score in [1] was 0.764; in assay [2], 0.172; in assay [3] it was -0.0736; in assay [4], 0.826; in assay [5], 1.27; in assay [6], 0.787. The composite z-score in [7] was 0.297; in [9], 0.522; in [10] it was -0.0994; in [11], 0.902; in assay [15] it was 1.01; in [17] it was 0.218. Moreover, the figures for the composite z-score in assay [18], in assay [19] and in assay [20] were 1.23, 1.04 and 0.13, respectively. For the same molecule, the z-score in assay [8] is -0.0332 (inactive); in assay [12], -2.82 (inactive); in assay [13], -1.55 (inactive); in assay [14] it was -1.12 (inactive); in assay [16] it was 3.57 (inactive).

Values taken from PubChem BioAssay.
